Screens deposited in PubChem by National Center for Advancing Translational Sciences (NCATS).
Hits are enriched below; roughly 3.4% of the tested compounds scored in any of these assays.
PKM2 activator: increases activity of human pyruvate kinase M2. purified PKM2, Kinase-Glo ATP luminescence, activation; response scale: 0% is enzyme alone, no compound. Potency, µM (highest dose often 57.5 µM), without a hit: top-dose activation, usual class: activators. 260,000 compounds, 0.34% hits. AID 1631; note: % is set by controls: 0 for no effect and ±100 for the full control effect; nearly all actives have a fitted effect of over 55% in size
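ATP formation by purified human PK-M2, quantified via coupled luciferase luminescence after 1 h at room temperature with 0.1 mM ADP and 0.5 mM PEP final.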
PLK1 PBD inh: blocks phosphopeptide binding to human PLK1 polo-box domain; P53350; Plk1 PBD binding of FITC phosphopeptide, fluorescence polarization; Potency, µM, for the others: max response, negative = inhibition, hits mostly inhibitors; 360,000 compounds, 2.8% hits; note: series mostly up to about 57 µM; % is set by controls: 0 for no effect and ±100 for the full control effect; nearly all actives have a fitted effect of over 65% in size
GCN5L2 inh: blocks human GCN5L2 histone acetyltransferase. Q92830. GCN5L2 HAT assay, ThioGlo1 CoA-SH fluorescence. Potency, µM (series often up to 58.9 µM), without a hit: at the highest dose activity change, negative = inhibition, hits mostly inhibitors. 390,000 compounds, 0.21% hits. AID 504327; note: % is set by controls: 0 for no effect and ±100 for the full control effect
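GCN5L2 (20nM final) in 50mM HEPES, 0.1mM EDTA pH 7.5, 0.01% Tween-20 was preincubated 15 min at room temperature with compound, then given ThioGlo1 (50uM), H3(1-25) peptide (75uM) and acetyl-CoA (70uM); CoA-thiol fluorescence (Ex340/Em540) was read at 0 and 20 min.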
Mito fusion yeast: mitochondrial division inhibition or fusion activation; AID 485298; Potency, µM (doses to about 46.1 µM), for inactives: at the top dose growth rescue (activation), most hits filed as activators; 320,000 compounds, 0.23% hits; S. cerevisiae fusion-defective mutant growth rescue, CellTiterGlo 48 h; note: % of control where 0% means no effect; nearly all actives have a fitted effect of over 45% in size
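Read-out: ATP-based luminescence (CellTiterGlo, 10 min ambient) reporting growth of fusion-defective ts yeast after 48 hours at 37C on glycerol/ethanol YPEG medium in the presence of compound.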
GLS inh: glutaminase GLS (human) inhibition; GLS enzymatic activity, qHTS titration; Potency, µM (series often up to 45.5 µM), for the others: at the top dose activity change, negative = inhibition, hits mostly inhibitors; 410,000 compounds, 0.21% hits; note: % is set by controls: 0 for no effect and ±100 for the full control effect
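Compounds were pin-transferred onto hKGA, after which L-glutamine (1 mM solution) and a detection mix of glutamate oxidase, HRP and Amplex Red were added. Initial and 30 min RT fluorescence reads were collected.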
VDR inhibitor: inhibitors of human vitamin D receptor; P11473; VDR-SRC2-3 peptide fluorescence polarization, 2 h; Potency, µM, for the others: max response, negative = inhibition, actives largely listed as inhibitors; 400,000 compounds, 0.93% hits; note: % is set by controls: 0 for no effect and ±100 for the full control effect
Target sequence (P11473 whole entry, looked up): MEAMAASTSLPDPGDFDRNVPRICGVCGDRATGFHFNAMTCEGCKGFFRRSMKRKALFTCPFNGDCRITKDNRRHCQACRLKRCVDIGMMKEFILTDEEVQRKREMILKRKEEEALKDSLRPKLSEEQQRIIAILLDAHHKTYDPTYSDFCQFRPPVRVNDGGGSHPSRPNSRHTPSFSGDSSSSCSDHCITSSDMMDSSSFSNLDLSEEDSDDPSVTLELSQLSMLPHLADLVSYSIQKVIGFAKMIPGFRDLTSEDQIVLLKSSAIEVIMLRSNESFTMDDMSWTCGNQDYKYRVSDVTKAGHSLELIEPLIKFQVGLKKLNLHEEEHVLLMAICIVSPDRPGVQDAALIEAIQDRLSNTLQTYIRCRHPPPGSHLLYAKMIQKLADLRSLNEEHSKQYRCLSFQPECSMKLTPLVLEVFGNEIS
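After 23 nl compound addition and a short centrifugation, plates sat for 2 hours at ambient temperature; polarization of fluorescence then indicated loss of VDR binding to peptide SRC2-3.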
The depositor's hits bear a star; ? = inconclusive; . = no result given; [ ] = dose if it differs, or a comment. Calls come from the whole dose curve; as a rule, active = well fitted curve in the direction sought with a large enough effect; inconclusive = small, poorly fitted or top-dose-only effect, or another doubt; inactive = no such curve, though single readings can be large; an effect the other way counts as inactive or inconclusive. Potency is the fitted concentration of half-maximal effect.

SMILES | PKM2 activator | PLK1 PBD inh | GCN5L2 inh | Mito fusion yeast | GLS inh | VDR inhibitor
CC1CCC(NC(=O)CCCn2sc3ccccc3c2=O)CC1 (stereo not given) | 5%[0.46 µM] | 27µM* | -2% | 13% | 19% | ?
CCCCn1nnc(NC(=O)Cc2ccc(Cl)cc2)n1 | -18% | -9% | 2% | 1% | -6% | -3%
O=C(NCCc1ccccc1)c1ccc2c(=O)[nH]c3c(C(=O)NCC4CCCO4)sc(=S)n3c2c1 (stereo not given) | . | 30µM* | ? | 1% | 4% | 79µM*
CCN(CC)c1ccc(SS(=O)(=O)O)cc1 | -7% | 6.7µM* | -4% | 4% | 36% | 79µM*
CC(C)(C)c1cc(CCC(=O)NN)cc(C(C)(C)C)c1O | -4% | -3% | 1% | -5% | ? | 12%
COc1ccc(-n2ncc3c(SCC(=O)OC(C)C)ncnc32)cc1 | . | -6% | . | . | -2% | .
CCOc1ccc(-c2nnc(-c3ccncc3)o2)cc1 | 6% | 27µM* | -12% | -1% | 43% | 71µM*
C/C(=N\Nc1nc(N2CCCCCC2)nc(N2CCCCCC2)n1)c1ccccc1 | 1% | -13% | -6% | 6% | -2% | -19%
Cc1cc2c(cc1S(=O)(=O)Nc1ccc(F)cc1)n(C)c(=O)c(=O)n2C | 2.5µM* | -5% | -38% | 2% | 2% | 12%
CC(C)Oc1cccc(-c2nnc(SCC(=O)Nc3ccc4c(c3)OCCO4)n2N)c1 | 4% | -19% | 25µM* | 0% | 0% | -13%
CCc1nnc(NS(=O)(=O)c2ccc(NC(=S)NC(=O)/C=C/c3ccc(OC)cc3)cc2)s1 | ? | 27µM* | 1% | -4% | 24% | 1%
NC(=O)c1cc(S(=O)(=O)N2CCc3ccccc3C2)cs1 | . | 21µM* | 2% | -3% | -21% | ?
COc1cc(-c2nnc(-c3cc(-c4ccccc4)nc4ccccc34)o2)cc(OC)c1OC | . | 5% | . | . | 12% | -5%
S=C(c1ccc(-c2cccc(Cl)c2)o1)N1CCOCC1 | 2% | 19µM* | -23% | -2% | -13% | ?
Cc1ccc(NC(=O)C(Cc2ccccc2)n2cccc2)cc1C (stereo not given) | . | . | -13% | . | 4% | 2%
CCOC(=O)c1c(-c2ccc(C)cc2)csc1NC(=O)c1cc(=O)c2cc(C)c(C)cc2o1 | . | . | 0% | . | -2% | 4%
O=C(NC(=S)NCc1cccnc1)c1cc(Br)ccc1Cl | 1% | -13% | 0% | 4% | 7% | 2%
Cc1cccc(-n2c(C)nc3cc(C(=O)N4CCOCC4)ccc32)c1 | . | 27µM* | -1% | -8% | -8% | ?
C=CCC(c1ccccc1)N(C(C)=O)c1ccco1 (stereo not given) | 10% | -22% | 2% | 25µM* | 4% | 15%
Cc1ccc(-n2c(O)c(C=Nc3ccccc3-c3n[nH]c(=S)[nH]c3=O)c3ccccc3c2=O)c(C)c1 | 1% | 27µM* | -10% | -10% | 11% | -3%
O=C(NCCCCNC(=O)c1cccs1)c1cccs1 | 2% | -6% | -7% | -18% | 1% | 3%
CC1(C)CC(=O)C/C(=N/Nc2nc3ccccc3s2)C1 | -4% | -19% | -7% | 7% | 17% | ?
COc1ccc(C2CC(=O)N3CN(Cc4ccco4)CSC3=C2C#N)cc1 (stereo not given) | 1% | 27µM* | -3% | -1% | ? | 28µM*
C/C(=N\Nc1ccc(Cl)c(C(=O)O)c1)c1ccc(Br)s1 | . | 24µM* | -10% | 14% | 39% | -22%
Fc1ccccc1NC(=S)Nc1cccc2cnccc12 | -4% | 30µM* | -1% | 0% | 5% | ?
SMILES | PKM2 activator | PLK1 PBD inh | GCN5L2 inh | Mito fusion yeast | GLS inh | VDR inhibitor
O=C(Nc1ccc(-n2cccn2)cc1)C1CCCCN1Cc1cccc2c1OCO2 (stereo not given) | . | -16% | -9% | 12% | 3% | -11%
Cc1c(C(=O)OCC(=O)Nc2c(C)n(C)n(-c3ccccc3)c2=O)cccc1[N+](=O)[O-] | -1% | 21µM* | 0% | 0% | 5% | 8%
Cc1ccc(OCCCC(=O)N2CCOCC2)cc1 | -11% | 12µM* | -4% | 0% | ? | -3%
COc1ccc(C(=O)N2CCN(Cc3cc(=O)n4nc(-c5ccccc5C)sc4n3)CC2)cc1OC | . | . | -6% | . | -14% | 6%
COC(=O)c1cc2oc3ccccc3c2n1Cc1c(C)cc(C)cc1C | . | . | 1% | . | -13% | 5%
O=[N+]([O-])c1ncccc1OCc1ccc(Cl)c(Cl)c1 | 3% | -5% | -6% | 3% | -4% | 1%
Oc1ccc2ccccc2c1C=Nc1ccc(Cl)cn1 | -1% | 17µM* | -6% | 10% | 4% | -6%
Cc1ccccc1Nc1c(-c2ccc(Cl)s2)nc2cccc(C)n12 | . | . | -4% | . | -1% | -13%
O=C(Nc1ccccc1)c1ccc[nH]1 | -13% | 19µM* | 2% | 1% | 34% | ?
CCN(CC)C(=O)c1sc(N)c(C#N)c1C | -6% | 24µM* | -2% | 2% | 30% | 11%
CC(C)c1cccc(-c2ccc3c(c2)S(=O)(=O)c2cccc(C(=O)NCc4ccco4)c2C3=O)c1 | . | 42µM* | ? | . | -9% | -18%
Cc1ccc(-n2cccc2/C=C2/C(=N)N3C(=NC2=O)SN=C3S(C)(=O)=O)cc1Cl | 1% | 27µM* | -18% | -11% | -4% | ?
Cc1ccc(C)c(S(=O)(=O)NCc2ccncc2)c1 | -2% | -3% | 3.2µM* | 5% | -2% | -11%
COC(=O)c1c(-c2cccnc2)csc1NC(=O)c1ccc2c(c1)OCO2 | 3% | -29% | -5% | -3% | -24% | 89µM*
O=C(Cn1nc(-c2ccc(Cl)cc2)ccc1=O)NCc1ccccc1Cl | . | . | -24% | . | -8% | 17%
CCOc1ccc(CCNC(=O)c2cccc(C#N)c2)cc1OCC | -6% | -17% | -1% | -4% | -7% | -9%
Cc1ccc(NC(=O)CCNC(=O)c2ccc(Br)cc2)cc1S(=O)(=O)N1CCOCC1 | . | -1% | -1% | -2% | 0% | -8%
O=C1NCC(O)=C1C=NCCO | -12% | -10% | -1% | -3% | 10% | -11%
c1ccc(Cc2nn3c(-c4ccncc4)nnc3s2)cc1 | -1% | 24µM* | -6% | -3% | -29% | ?
